# Compound activity as filed in PubChem.
# HIF-2a block = HIF-2a reporter inhibitors, primary screen, luminescence, 786-0 RCC cells. 786-0 RCC cells HIF-2a reporter, luciferase luminescence, overnight. inhibition, % at 18.8 µM. actives 0.72% (n = 360,000);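 active = inhibition of the luminescence signal of 40% or more relative to plate controls, in a single-dose primary screen at 18.75 µM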
# Peg3 promoter = Peg3 promoter-driven luciferase inhibitors, primary screen, cell-based, HeLa, luciferase luminescence | HeLa PEG-Prom luciferase reporter, overnight | inhibition, % at 20 µM | actives 1.7% (n = 360,000);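 active = inhibition of at least 50% at 20 µM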
# KKLEB cytotox = cytotoxicity in KKLEB CF airway cells, primary screen, cytotoxicity control for CF NF-kB inhibitor project, cell-based, uHTS, fluorescence assay plates; KKLEB CF airway cells viability, ATPlite luminescence, overnight; active compounds read low; cells stimulated with P. aeruginosa culture filtrate; activity change (cytotoxicity), % at 5 µM; actives 0.36% (n = 360,000); AID 602141, 2011;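 active = corrected activity change at or below -50% at 5 µM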
# TWEAK Fn14 block = inhibitors of TWEAK-Fn14 signaling, primary screen, luciferase reporter cells, uHTS. TWEAK-stimulated Fn14 reporter cells, luciferase luminescence, 8 h. inhibition, % at 10 µM. actives 2% (n = 360,000). AID 1159606, 2016; in the data active = inhibition above about 50%
# CF NFkB block = inhibitors of PAF-induced NF-kB signaling, primary screen, cell-based, GFP fluorescence, uHTS; inhibition, % at 5 µM; KKLEB NF-kB-GFP reporter, GFP fluorescence overnight; AID 588850, 2011; actives 0.86% (n = 360,000);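 active = at least 50% inhibition at 5 µM, scaled per plate between neutral and stimulator controls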;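 also: PAF is a Pseudomonas aeruginosa culture filtrate used as stimulus; plate controls were PAF-stimulated DMSO wells for no effect and unstimulated DMSO wells for full effect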
# TROY signal inh = inhibitors of TROY-driven NF-kB signaling, primary screen, Q293 LMP1-TROYcd cells, NF-kB luciferase, uHTS | inhibition, % at 10 µM | actives 0.98% (n = 360,000) | Q293 LMP1-TROYcd NF-kB luciferase reporter, 4 h;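 active = compounds whose plate-normalised and pattern-corrected inhibition of the luciferase reporter signal at the single screening dose is 50% or more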
# * = called active by the depositor; . = not tested or not shown. In the library only some 3.9% were active in any assay of this set; here they are far more common.
SMILES,HIF-2a block,Peg3 promoter,KKLEB cytotox,TWEAK Fn14 block,CF NFkB block,TROY signal inh
Cc1[nH]n(-c2ccccc2)c(=O)c1N=Nc1ccc2c(c1)OCCO2,-311,-291,-1,-14,-2,-44
CN(CC(=O)Nc1ccccc1Cl)C(=O)COC(=O)c1ccc(Cl)cc1[N+](=O)[O-],1,3,-15,-19,6,-8
COc1ccc(/C(O)=C2/C(=O)C(=O)N(CCCN3CCOCC3)C2c2ccc(C(C)C)cc2)cc1 (configuration not stated),6,7,10,-7,-2,19
Cc1ccn2cc(-c3ccc(Br)cc3)nc2c1,-45,-69,-47,73*,-27,33
O=C(Nc1ccc(S(=O)(=O)N2CCCC2)cc1)c1ccc(CN2CCc3ccccc3C2)cc1,15,33,-13,68*,15,33
CC1=Nc2ccccc2/C1=C\c1sc(Nc2ccc(C)cc2)nc1O,-108,-36,-22,55*,42,26
Cc1ccc(-c2nc(-c3ccncc3)no2)c(Cl)c1,-73,-80,-44,69*,10,30
O=C(CSc1nnc(NC(=O)c2cccc(F)c2)s1)NCC1CCCO1 (configuration not stated),-44,-30,-12,-13,26,-19
Cc1ccc(CNC(=O)/C=C/[C@H]2O[C@@H](n3cc(C)c(=O)[nH]c3=O)C[C@@H]2O)o1,2,-6,4,12,7,17
CN(C)CCOc1nc(-c2ccccc2)nc2c1oc1ccccc12,2,100*,0,-53,-67,-46
c1ccc(C2=NNC(=NC3CC3)SC2)cc1,0,45,-4,63*,-1,-22
CC(=O)NC(=O)c1ccc(-c2ccc(Cl)cc2)o1,-128,-116,4,-10,-7,-47
CNC(=O)c1nnsc1S(=O)c1ccc(Cl)cc1 (configuration not stated),-18,103*,-6,63*,91*,60*
Clc1cccc(Cc2c(-c3ccco3)nc3c4ccccc4ccn23)c1,-211,.,.,69*,.,0
Cc1sc2nc(COC(=O)c3c(F)cccc3F)[nH]c(=O)c2c1C,-3,-37,1,-10,-13,-35
O=C(Nc1cccc(S(=O)(=O)N2CCCCCC2)c1)c1cc(=O)c2ccccc2o1,20,28,-4,63*,17,20
Cn1c(N=NC(=O)c2ccccc2)c(O)c2ccccc21,-49,-82,-9,69*,-24,39
Cc1nn(CC(=O)NCC(C)c2ccccc2)c(=O)c2cc(-c3ccccc3)nn12 (configuration not stated),-4,24,2,16,-10,4
CC(C)C(Cl)=NOC(=O)Nc1ccc(F)cc1,18,55*,6,51*,32,-8
Cc1nn(C)c(C)c1CNC(=O)c1cnn2c1NC(c1ccccc1)CC2C(F)(F)F (configuration not stated),7,15,-3,-22,24,-7
CCOC(=O)C(=O)N=Nc1c(O)[nH]c2ccccc12,11,14,1,14,-6,-13
O=C1NCCc2c1[nH]c1ccccc21,-1,9,-1,3,8,-14
NC(=O)[C@H]1CC2(CC(c3cccc(NC(=O)COc4ccc(Cl)cc4)c3)=NO2)CN1C(=O)C(c1ccccc1)c1ccccc1 (some centres not stated),-54,40,2,57*,0,33
Cc1ccc(COc2cccc(/C=N/NC(=O)c3nnn(-c4nonc4N)c3C)c2)cc1,-132,77*,-50,-133,59*,-58
Cc1cc(-c2nnc3n2N=C(c2ccc(F)cc2)CS3)n[nH]1,8,-5,5,1,-8,-12
CCOc1cc(/C=C2\CCC/C(=C\c3cc(Cl)c(O)c(OCC)c3)C2=O)cc(Cl)c1O,89*,81*,-50*,77*,52*,61*
